# Measurements taken from PubChem BioAssay.
# Calls of active or inactive are those of the source. How the calls were made is not given here.
# Target: Pantothenate synthetase (Mycobacterium tuberculosis (strain ATCC 25618 / H37Rv)) (UniProt P9WIL5)
# Test: Recombinant Mtb pantothenate synthetase (PanC) inhibitors, coupled enzyme, confirmatory (AID 375);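 further: 0% = full reaction with vehicle and 100% = no enzyme background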
# Settings: coupled enzyme assay; at 10 µM, hits give high values
# Chain of Pantothenate synthetase (Mycobacterium tuberculosis (strain ATCC 25618 / H37Rv)) (P9WIL5 whole entry, looked up): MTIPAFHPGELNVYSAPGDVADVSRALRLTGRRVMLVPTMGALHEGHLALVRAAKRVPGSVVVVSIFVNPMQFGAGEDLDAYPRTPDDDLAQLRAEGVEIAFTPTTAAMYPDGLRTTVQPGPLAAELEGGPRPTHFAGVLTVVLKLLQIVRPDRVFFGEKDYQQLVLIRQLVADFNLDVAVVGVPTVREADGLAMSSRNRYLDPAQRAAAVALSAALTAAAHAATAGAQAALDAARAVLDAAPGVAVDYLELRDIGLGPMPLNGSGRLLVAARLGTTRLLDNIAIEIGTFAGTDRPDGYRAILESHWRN
row,Compound,inhibition
1,Cc1oc(-c2cccc(Cl)c2)nc1CN1CCC(C(=O)N2CCN(c3ccccc3F)CC2)CC1,2% (inactive)
2,CCOC(=O)CSc1nnc(CCc2nc3ccccc3[nH]2)n1C,10% (inactive)
3,CC(C)C(C(=O)Nc1ccc2c(c1)OCO2)N1C(=O)c2ccccc2C1=O (stereo not drawn),0% (inactive)
4,O=C(C1CCN(S(=O)(=O)c2cccc3cccnc23)CC1)N1CCN(C2CCCCC2)CC1,0% (inactive)
5,CCc1nnc(NC(=O)c2cc3ccccc3oc2=O)s1,2% (inactive)
6,C=CCSC1=C(C#N)C(c2ccccc2)CC(=O)N1 (stereo not drawn),0% (inactive)
7,CCCc1nc(N2CCOCC2)c(C#N)c2c1CCCC2,4% (inactive)
8,Cc1nnc(SCC(=O)Nc2ccc(Br)cn2)[nH]c1=O,1% (inactive)
9,O=C1N[C@@H](Cc2cnc[nH]2)C(=O)N2CCC[C@@H]12,0% (inactive)
10,CCn1c(-c2cc(Br)ccc2O)n[nH]c1=S,0% (inactive)
11,CCOC(=O)c1c(NC(=O)Cn2c(C)nc3ccccc32)sc2c1CCC2,0% (inactive)
12,N#Cc1nc(-c2ccc(Cl)cc2)oc1NCCc1ccccn1,0% (inactive)
13,COCC(=O)N(Cc1ccccc1)c1ccccn1,4% (inactive)
14,COc1ccc2nc(NC(=O)C(NS(=O)(=O)c3cccs3)C(C)C)sc2c1 (stereo not drawn),0% (inactive)
15,CCOC(=O)C1CCCN(C(=O)c2ccc(CS(=O)(=O)c3ccc(Br)cc3)o2)C1 (stereo not drawn),4% (inactive)
16,O=c1c2c3c(sc2n2cnnc2n1CCc1ccccc1)CCCC3,5% (inactive)
17,COC(=O)CS(=O)(=O)c1nnc([C@H](Cc2ccccc2)NC(=O)OC(C)(C)C)o1,1% (inactive)
18,O=S(=O)(c1ccc2ccccc2c1)N(CC(O)CN1CCOCC1)c1ccccc1 (stereo not drawn),0% (inactive)
19,COc1ccc(C2CC(C(F)(F)F)n3ncc(C(=O)NCc4cccnc4)c3N2)cc1OC (stereo not drawn),0% (inactive)
20,Cc1ccc(-c2cc(C(F)F)nc(NCc3cccnc3)n2)cc1,0% (inactive)
21,O=C(c1ncn[nH]1)N1CCN(c2nc(-c3ccccc3)cs2)CC1,5% (inactive)
22,Cn1c(=O)c2c(nc(NCCCO)n2C/C=C/c2ccccc2)n(C)c1=O,4% (inactive)
23,CCOc1ccc2[nH]c(=O)c(C(c3nnnn3CC3CCCO3)N3CCc4ccccc4C3)cc2c1 (stereo not drawn),0% (inactive)
